Experimental findings from PubChem BioAssay (Tox21) are described below.

The nature of assay [1]: qHTS assay to identify small molecule antagonists of the estrogen related receptor (ERR) signaling pathway from Tox21 library - cell viability counter screen (AID 1224834). Also: nearly all actives have a fitted effect of over 30% in size. Also: potency is read from the fitted curve at half-maximal effect. The method in brief:
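Fluorescence from CellTiter-Fluor gives the viability read-out, taken 30 min after reagent addition. Before that, ERR cells seeded 6 h earlier were incubated with compounds for 17.5 h at 37 C.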
Background: qHTS replaces the single test concentration by a dilution series.

Assay [2] addresses Luciferin 4-monooxygenase (Photinus pyralis) (UniProt P08659). The assay can be described thus: qHTS assay to identify small molecule inhibitors of firefly luciferase (AID 1224835). Also: nearly all actives have a fitted effect of over 25% in size. Also: potency is read from the fitted curve at half-maximal effect. The method in brief:
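Quantitative HTS format; KM concentrations of both substrates. Purified P. pyralis FLuc activity quantified from luminescence images.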

Assay [3] can be described thus: qHTS assay to identify small molecule agonists of the constitutive androstane receptor (CAR) signaling pathway - cell viability counter screen (AID 1224836). Also: nearly all actives have a fitted effect of over 45% in size. Also: potency is read from the fitted curve at half-maximal effect. The method, boiled down:
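Cell viability multiplexed with the CAR agonist screen: CellTiter-Fluor fluorescence after 23 hr at 37 C. HepG2-CYP2B6-hCAR cells got compounds at 15 concentrations with PK11195 at 0.75 uM final.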

The nature of assay [4]: qHTS assay to identify small molecule antagonists of the constitutive androstane receptor (CAR) signaling pathway - cell viability counter screen (AID 1224837). Also: nearly all actives have a fitted effect of over 45% in size. Also: potency is read from the fitted curve at half-maximal effect. The method, boiled down: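 HepG2-CYP2B6-hCAR cells, 2500/well, 4 hr pre-incubation; compound titration, 15 conc.; CITCO 50 nM final; 23 hr, 37 C/5% CO2; CellTiter-Fluor, fluorescence intensity.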
Assay [5] addresses Nuclear receptor subfamily 1 group I member 3 (Homo sapiens) (UniProt Q14994). Description: qHTS assay to identify small molecule antagonists of the constitutive androstane receptor (CAR) signaling pathway (AID 1224838).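 Also: HepG2 cells stably expressing hCAR with CYP2B6 luciferase reporter stimulated by CITCO; nearly all actives have a fitted effect of over 40% in size.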 The method, boiled down: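 HepG2-CYP2B6-hCAR cells; 4 h pre-incubation; cpd (15 conc) + CITCO 50 nM final; 24 h, 37 C/5% CO2; ONE-Glo, luminescence.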
Assay [6] can be described thus: qHTS assay to identify small molecule antagonists of the estrogen related receptor signaling pathway with the pleiotropic PPARgamma coactivator (PGC) from Tox21 10K library - cell viability counter screen (AID 1224840; active = well fitted cell-killing curve with a large enough effect in the repeat runs, not every such curve was filed as active; also: nearly all actives have a fitted effect of over 40% in size; also: potency is read from the fitted curve at half-maximal effect). The method in brief:
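PGC/ERR cells, 2,000/well; 6 h pre-incubation 37 C/5% CO2; cpd in DMSO via pin tool; 17.5 h 37 C; CellTiter-Fluor, 30 min; fluorescence.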

Assay [7] is described as follows: qHTS assay to identify small molecule antagonists of the estrogen related receptor signaling pathway with the pleiotropic PPARgamma coactivator (PGC) from Tox21 10K library (AID 1224841; call rule not given here; also: actives are mostly falling curves and most rising ones were filed inactive; nearly all actives have a fitted effect of over 50% in size). The method in brief:
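PGC/ERR cell line, 2,000 cells/well; 6 h pre-incubation 37 C/5% CO2; compounds (DMSO) pinned in; 18 h, 37 C; One-Glo, 30 min RT; luminescence.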

The nature of assay [8]: qHTS assay to identify small molecule agonists of the estrogen related receptor signaling pathway with the pleiotropic PPARgamma coactivator (PGC) from Tox21 10K library (AID 1224842). Also: nearly all actives have a fitted effect of over 15% in size. The method in brief:
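PGC/ERR reporter cells (NTP line) were seeded 2,000 per well, rested 6 h at 37 C/5% CO2, then pin-dosed with compounds in DMSO for 18 h at 37 C; luciferase read by One-Glo luminescence after 30 min at room temperature.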

In assay [9] the target is Thyrotropin receptor (Homo sapiens) (UniProt P16473). The assay can be described thus: qHTS assay to identify small molecule agonists of the thyroid stimulating hormone receptor (TSHR) signaling pathway (AID 1224843; calls by dose curve; also: nearly all actives have a fitted effect of over 45% in size). The method, boiled down:
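Cell line HEK293 with TSHR; density 800/well. Exposure 30 min RT. Readout HTRF cAMP (cAMP-d2/anti-cAMP-cryptate), 1 h RT before reading.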

Assay [10] is described as follows: qHTS assay to identify small molecule agonists of the hypoxia (HIF-1) signaling pathway - cell viability counter screen (AID 1224844; calls by dose curve; also: nearly all actives have a fitted effect of over 50% in size). The method in brief:
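ME-180 HRE-bla cells, 2,000/well, 0.5% dialyzed FBS; 5 hr settle, 17 hr compound at 37C/5% CO2; CCF4-AM reporter read first, then CellTiter-Glo luminescence after 30 min RT.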

Assay [11] can be described thus: qHTS assay to identify small molecule agonists of H2AX (AID 1224845; active = well fitted activation curve with a large enough effect in the signal ratio in the repeat runs, not every such curve was filed as active; the % refers to the signal ratio). The method, boiled down:
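Wild-type CHO-K1 cells plated overnight, then exposed 3 hr at 37C to compounds at 15 concentrations (0.76% DMSO). Lysed, then HTRF anti-pH2AX(S139)-cryptate/anti-H2AX-d2 detection after 24 hr at room temperature; emissions 665 and 620 nm.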

Assay [12] can be described thus: qHTS assay to identify small molecule agonists of the hypoxia (HIF-1) signaling pathway (AID 1224846; active = well fitted activation curve with a large enough effect in the signal ratio in the repeat runs, not every such curve was filed as active; the % refers to the signal ratio). The method in brief: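 Cell line: CellSensor HRE-bla ME-180; 2,000 cells/well; 0.5% dialyzed FBS; 5 h preincubation; DMSO compound pin transfer; 17 h, 37C, 5% CO2; CCF4-AM added; bla FRET signal scored for activation.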
Assay [13] in a line: qHTS assay to identify small molecule agonists of H2AX - cell viability counter screen (AID 1224847; calls by dose curve; also: top concentration of the series differs between compounds; nearly all actives have a fitted effect of over 30% in size). The method in brief: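 Counter-screen for viability: CellTiter-Glo ATP luminescence read after 3 h compound treatment (15-point titration, 0.76% DMSO final) of CHO-K1 cells at 37C, with 30 min room-temperature reagent incubation.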
Assay [14] is described as follows: qHTS assay to identify small molecule antagonists of the estrogen related receptor (ERR) signaling pathway from Tox21 library (AID 1224848). Also: nearly all actives have a fitted effect of over 50% in size. The method in brief: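 Screening used an ERR reporter line supplied by NTP, exposed for 18 h at 37 C to library compounds delivered in DMSO. Signal was luciferase luminescence developed with ONE-Glo at room temperature for 30 min.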

Assay [15] in a line: qHTS assay to identify small molecule agonists of the estrogen related receptor (ERR) signaling pathway from Tox21 library (AID 1224849; calls by dose curve; also: nearly all actives have a fitted effect of over 15% in size). Particulars: ERR reporter cell line, ONE-Glo luciferase, 18 h. The method in brief: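 ERR cells, 6 h pre-incubation 37 C/5% CO2; cpd in DMSO pinned; 18 h 37 C; ONE-Glo added, 30 min RT; luminescence read. Agonist mode, qHTS.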
Assay [16] can be described thus: qHTS RealTime-Glo MT Cell Viability Assay in HepG2 cells - 24 hour (AID 1224867). Also: nearly all actives have a fitted effect of over 50% in size. The method in brief:
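Tox21 10K library screened in qHTS format on HepG2 cells carrying RealTime-Glo reagents. Compounds were added after a 5 h preincubation, and the luminescent signal from continuous culture was measured repeatedly during 40 h treatment.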

Assay [17] can be described thus: qHTS RealTime-Glo MT Cell Viability Assay in HEK293 cells - 32 hour (AID 1224868). The method, boiled down:
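Luminescence generated by NanoLuc from substrate produced by living HEK293 cells served as the viability signal. Each value reflects the reading at its stated time point during continuous 40 h compound exposure at 37 C.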

Assay [18] in a line: A CellTox Green Cytotoxicity Assay to monitor cytotoxicity in HEK293 cells - 0 hour (AID 1224869). Also: nearly all actives have a fitted effect of over 50% in size. The method, boiled down: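 Nonlytic real-time cytotoxicity: HEK293 + CellTox Green reagent plated, 5 h preincubation, pintool compound addition (23 nL in DMSO), 37 C for 40 h, fluorescence measured at successive time points.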
Assay [19] is described as follows: qHTS RealTime-Glo MT Cell Viability Assay in HepG2 cells - 40 hour (AID 1224870). Also: nearly all actives have a fitted effect of over 50% in size. The method, boiled down: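 HepG2 cells mixed with RealTime-Glo MT reagents (NanoLuc plus cell-permeant prosubstrate) were seeded at 600 cells/well, incubated 5 h at 37 C/5% CO2, then pinned with compounds in DMSO; nonlytic luminescence tracked viability during 40 h treatment.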
In assay [20] the target is Nuclear receptor subfamily 1 group I member 3 (Homo sapiens) (UniProt Q14994). Description: qHTS assay to identify small molecule agonists of the constitutive androstane receptor (CAR) signaling pathway (AID 1224839).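 Also: HepG2 cells stably carrying human CAR and a CYP2B6 luciferase reporter; nearly all actives have a fitted effect of over 15% in size.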 The method, boiled down: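 Luminescent ONE-Glo read-out after 24 hr, 37 C exposure of double-stable HepG2-CYP2B6-hCAR reporter cells to a 15-point compound series, in the presence of 0.75 uM PK11195 (final).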

A number with no mark means an inactive call. Results filed as inconclusive are left out. Activity calls are given as the source filed them. Unless noted, calls follow the shape of the dose curve; as a rule, active = well fitted curve in the direction sought with a large enough effect in the repeat runs; inconclusive = weak or mixed curves; inactive = no such curve, though single readings can be large; an effect the other way counts as inactive or inconclusive.
% is scaled to controls: 0 for no effect and ±100 for the full control effect.

Nuclear receptor subfamily 1 group I member 3 (Homo sapiens), sequence (Q14994 whole entry, looked up): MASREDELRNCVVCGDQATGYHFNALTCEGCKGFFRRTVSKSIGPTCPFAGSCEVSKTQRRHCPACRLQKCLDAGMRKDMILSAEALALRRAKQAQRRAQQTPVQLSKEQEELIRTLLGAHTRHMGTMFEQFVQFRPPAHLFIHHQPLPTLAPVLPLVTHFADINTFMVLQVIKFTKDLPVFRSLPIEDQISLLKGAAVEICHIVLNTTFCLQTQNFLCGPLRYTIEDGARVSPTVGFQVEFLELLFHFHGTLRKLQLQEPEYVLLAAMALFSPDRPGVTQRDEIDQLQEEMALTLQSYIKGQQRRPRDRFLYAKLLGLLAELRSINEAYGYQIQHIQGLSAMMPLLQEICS
Luciferin 4-monooxygenase (Photinus pyralis), sequence (P08659 whole entry, looked up): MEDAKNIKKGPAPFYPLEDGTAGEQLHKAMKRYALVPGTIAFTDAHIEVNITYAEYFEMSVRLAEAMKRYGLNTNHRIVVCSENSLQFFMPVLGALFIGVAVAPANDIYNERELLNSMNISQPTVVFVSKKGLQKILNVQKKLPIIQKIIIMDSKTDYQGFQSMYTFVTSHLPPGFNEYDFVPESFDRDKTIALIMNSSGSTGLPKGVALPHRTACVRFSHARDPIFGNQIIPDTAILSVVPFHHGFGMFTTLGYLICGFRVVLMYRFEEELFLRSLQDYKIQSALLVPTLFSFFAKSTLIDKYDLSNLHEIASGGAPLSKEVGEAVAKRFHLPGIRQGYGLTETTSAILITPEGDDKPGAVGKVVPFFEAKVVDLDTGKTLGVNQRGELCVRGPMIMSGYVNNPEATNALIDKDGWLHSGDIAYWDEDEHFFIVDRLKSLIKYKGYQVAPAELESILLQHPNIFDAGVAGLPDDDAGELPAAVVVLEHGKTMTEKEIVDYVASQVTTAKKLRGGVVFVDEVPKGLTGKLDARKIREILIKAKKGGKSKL
Thyrotropin receptor (Homo sapiens), sequence (P16473 whole entry, looked up): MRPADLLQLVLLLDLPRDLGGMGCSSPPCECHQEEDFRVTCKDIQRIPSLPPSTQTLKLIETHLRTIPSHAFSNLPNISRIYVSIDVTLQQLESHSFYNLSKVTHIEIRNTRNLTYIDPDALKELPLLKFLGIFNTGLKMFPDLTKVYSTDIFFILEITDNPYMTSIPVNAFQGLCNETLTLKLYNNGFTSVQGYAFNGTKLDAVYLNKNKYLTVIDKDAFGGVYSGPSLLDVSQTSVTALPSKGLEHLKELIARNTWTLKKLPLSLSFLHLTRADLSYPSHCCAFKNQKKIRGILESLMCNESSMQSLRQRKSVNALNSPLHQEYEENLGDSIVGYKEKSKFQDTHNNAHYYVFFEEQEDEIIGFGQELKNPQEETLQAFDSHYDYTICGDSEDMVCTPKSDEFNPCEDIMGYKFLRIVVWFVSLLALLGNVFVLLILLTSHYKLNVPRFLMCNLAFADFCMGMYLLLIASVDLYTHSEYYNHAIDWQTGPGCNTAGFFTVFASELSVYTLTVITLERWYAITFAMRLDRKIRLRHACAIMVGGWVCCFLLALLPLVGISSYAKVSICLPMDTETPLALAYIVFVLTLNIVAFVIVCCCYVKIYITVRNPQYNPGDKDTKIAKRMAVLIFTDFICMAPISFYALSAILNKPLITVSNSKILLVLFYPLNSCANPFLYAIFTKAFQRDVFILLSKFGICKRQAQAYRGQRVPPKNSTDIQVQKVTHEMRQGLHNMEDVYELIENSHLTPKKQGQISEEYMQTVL

Consider `Cc1ccc(C(C)C)cc2c(C)ccc1-2`, for which the Potency entry in [1], in assay [2], in assay [3], in assay [4], in [5] and in assay [6] was “inactive” throughout. The Potency entry in assay [7], in assay [8], in [9], in assay [10], in [11] and in [12] was “inactive” throughout. Further, the Potency result in [13], in assay [14], in assay [16], in assay [17] and in assay [18] was “inactive” throughout. In assay [15] (at 42.5 µM (top of the series)), the activity change, positive = activation was -2.57%.

Consider `c1cnccn1`, for which the Potency result in [1], in assay [2], in [3], in assay [4], in [5] and in assay [6] was “inactive” in each case. The Potency entry in [9], in [10], in [11], in [12], in assay [13] and in assay [16] was “inactive” throughout. Further, the Potency entry in assay [17], in [18] and in assay [19] was “inactive” in each case.

For the compound `CC(C(=O)O)c1ccc2c(c1)[nH]c1ccc(Cl)cc12` (configuration not stated), the Potency entry in [1], in [3], in assay [4], in [5], in [6] and in assay [9] was “inactive” each time. For the same compound, the Potency entry in [10], in assay [11], in assay [12], in [13], in [16] and in [17] was “inactive” in each case. Moreover, the Potency result in assay [18] and in assay [19] was “inactive” throughout. Further, in assay [2], the Potency was 34.7 µM (active).

Turning to `CC(C)CCOC(=O)/C=C/c1ccccc1`, the Potency entry in [1], in assay [3], in [4], in assay [5], in assay [6] and in [9] was “inactive” each time. The Potency result in assay [10], in [12], in assay [13], in assay [16], in assay [17] and in assay [18] was “inactive” in each case. The Potency entry in [19] was “inactive”. Moreover, the Potency in [2] was 8 µM (active).

As for `CC(=O)c1ccc(C(C)=O)cc1`, the Potency result in assay [1], in assay [2], in [3], in assay [4], in assay [5] and in assay [6] was “inactive” throughout. Moreover, the Potency result in assay [7], in [8], in assay [9], in [11], in assay [12] and in [13] was “inactive” throughout. Further, the Potency entry in assay [14], in assay [16], in assay [17] and in [18] was “inactive” each time. The activity change, positive = activation in assay [15] (at 92.4 µM (top of the series)) was -2.27%.

Consider `c1ccsc1`, for which the Potency result in assay [1], in [2], in [3], in assay [4], in [5] and in assay [6] was “inactive” throughout. Besides, the Potency result in assay [9], in assay [10], in assay [11], in assay [12], in assay [16] and in assay [17] was “inactive” throughout. Also, the Potency entry in assay [18] and in assay [19] was “inactive” in each case.

As to `Cc1ccc(N/N=c2\c(=O)cc/c(=N\Nc3ccc(S(=O)(=O)O)cc3)c2=O)c(C)c1`, the Potency in [1] was 30.6 µM (active); in assay [2], 28.3 µM (active); in [3] it was 30.6 µM (active); in assay [4], 48.6 µM (active); in assay [6], 30.6 µM (active). Moreover, the Potency entry in [5], in assay [8], in assay [9], in [12], in assay [14] and in [16] was “inactive” in each case. For the same compound, the Potency entry in assay [17], in [18] and in assay [19] was “inactive” throughout. Moreover, the activity change, positive = activation in assay [15] (at 92.4 µM (top of the series)) is -2.81%.

With `CCCC[P+](C)(CCCC)CCCC`, the Potency result in assay [1], in assay [2], in assay [3], in [4], in [5] and in assay [20] was “inactive” each time. The Potency result in assay [6], in [9], in assay [10], in assay [11], in assay [12] and in assay [16] was “inactive” in each case. Also, the Potency result in assay [18] and in assay [19] was “inactive” in each case.
